These results are taken from PubChem BioAssay.

The nature of test [1]: inhibitors of mutant huntingtin aggregation, primary screen, imaging, exon1htt(103Q)mCFP cells, high-content imaging (AID 483;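 active means visual image review flags a hit and inhibition of aggregation exceeds 20%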;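 further: compound exposure lasted 3 days before fixation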;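 on nuclei count: percent of the per-plate median nuclei count of sample wells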). The conditions noted are these: exon1htt(103Q)mCFP cell line, aggregate imaging, at 2 µM; inhibition of aggregation: stronger effect = higher value; nuclei count: measured here: cell count, toxicity.
The nature of test [2]: inhibitors of E-selectin induction by TNFa, primary screen, imaging, HUVEC, immunofluorescence, MLSMR starter and 10KST1 sets (AID 487;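 active means visually confirmed hit in the image check and inhibition above 20%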;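 on inhibition: signal is fraction of cell area covered by stained E-selectin grains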;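 on nuclei count: 100% = median nuclei count of all wells on the same plate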). The conditions noted are these: HUVEC TNFalpha-induced E-selectin immunofluorescence imaging, at 2 µM; inhibition: stronger effect = higher value; nuclei count: measured here: cell number, toxicity.
Test [3] is described as follows: DUSP6 inhibitors restoring Erk phosphorylation by chemical complementation, primary imaging in DUSP6-transfected HeLa (AID 609;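 active means compounds giving at least 50% inhibition in the cell-based MKP-3 phosphatase rescue imaging test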;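 on inhibition: phospho-Erk level distribution per well compared with pooled transfected vehicle control wells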). The conditions noted are these: HeLa MKP-3 transfected, phospho-Erk imaging KS statistic, at 10 µM, cells stimulated with TPA for 15 min.
The target in test [4] is Dual specificity protein phosphatase 6 (Homo sapiens) (UniProt Q16828). The description is as above. The conditions noted are these: HeLa MKP-3 transfected, phospho-Erk imaging KS statistic; at 10 µM; stronger effect = higher value; cells stimulated with TPA for 15 min.
Dual specificity protein phosphatase 6 (Homo sapiens), sequence (Q16828 whole entry, looked up): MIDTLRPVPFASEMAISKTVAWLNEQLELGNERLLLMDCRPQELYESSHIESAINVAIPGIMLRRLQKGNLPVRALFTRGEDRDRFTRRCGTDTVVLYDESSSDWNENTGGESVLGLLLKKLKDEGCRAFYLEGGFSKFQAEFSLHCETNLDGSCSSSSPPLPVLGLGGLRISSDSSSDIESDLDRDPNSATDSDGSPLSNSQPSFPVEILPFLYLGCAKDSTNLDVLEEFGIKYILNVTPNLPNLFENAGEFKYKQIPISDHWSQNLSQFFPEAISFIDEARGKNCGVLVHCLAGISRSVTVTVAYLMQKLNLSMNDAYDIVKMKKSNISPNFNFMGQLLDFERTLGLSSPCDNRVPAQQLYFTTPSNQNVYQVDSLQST
For test [5], the target named is Voltage-gated potassium channel subunit beta-2 (Rattus norvegicus) (UniProt P62483). The test can be described thus: KvBeta enzyme negative modulators, primary screen, biochemical, NADPH fluorescence (AID 622;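 active means fluorescence slope higher than the sample average by over 3 SD, cut at about -0.22 in these data, passing the limit was not always enough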;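 further: slope of raw intensity against log time taken from 70 to 1610 s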). As to conditions: recombinant KvBeta, 4-cyanobenzaldehyde reduction, at 10 µM, stronger effect = higher value.
Voltage-gated potassium channel subunit beta-2 (Rattus norvegicus), sequence (P62483 whole entry, looked up): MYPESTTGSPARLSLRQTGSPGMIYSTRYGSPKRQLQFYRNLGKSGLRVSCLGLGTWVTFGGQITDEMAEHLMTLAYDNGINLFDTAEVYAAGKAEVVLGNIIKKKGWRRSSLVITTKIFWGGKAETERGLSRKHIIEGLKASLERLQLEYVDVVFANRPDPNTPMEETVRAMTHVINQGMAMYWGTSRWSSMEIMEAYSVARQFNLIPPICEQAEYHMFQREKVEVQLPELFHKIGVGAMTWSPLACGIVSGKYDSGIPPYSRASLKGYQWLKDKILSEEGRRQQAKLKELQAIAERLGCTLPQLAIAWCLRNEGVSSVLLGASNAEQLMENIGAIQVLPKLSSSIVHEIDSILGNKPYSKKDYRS
Test [6] shares this target. The test can be described thus: KvBeta positive modulators, primary screen, biochemical, NADPH fluorescence (AID 623;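 active means NADPH fluorescence slope more negative than the mean of all samples by about 3 SD, 99.7% confidence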;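 further: fluorescence intensity change per second fitted from 20 to 320 s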). As to conditions: Recombinant KvBeta, NADPH fluorescence decrease slope, 10 min; at 10 µM; stronger effect = lower value.
In test [7] the target is Alpha-2C adrenergic receptor (Homo sapiens) (UniProt P18825). The test can be described thus: modulators of alpha2C/GIRK thallium flux, primary screen, cell-based, HEK293 alpha2C/GIRK1/2 (AID 624;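 active means fluorescence slope after compound addition differing from the mean of all screened samples at 99.7% confidence, in either direction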;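 further: slope of fluorescence ratio to pre-addition baseline per second over 15 to 24 s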). As to conditions: thallium flux BTC fluorescence, at 10 µM, actives lie on both sides.
Alpha-2C adrenergic receptor (Homo sapiens), sequence (P18825 whole entry, looked up): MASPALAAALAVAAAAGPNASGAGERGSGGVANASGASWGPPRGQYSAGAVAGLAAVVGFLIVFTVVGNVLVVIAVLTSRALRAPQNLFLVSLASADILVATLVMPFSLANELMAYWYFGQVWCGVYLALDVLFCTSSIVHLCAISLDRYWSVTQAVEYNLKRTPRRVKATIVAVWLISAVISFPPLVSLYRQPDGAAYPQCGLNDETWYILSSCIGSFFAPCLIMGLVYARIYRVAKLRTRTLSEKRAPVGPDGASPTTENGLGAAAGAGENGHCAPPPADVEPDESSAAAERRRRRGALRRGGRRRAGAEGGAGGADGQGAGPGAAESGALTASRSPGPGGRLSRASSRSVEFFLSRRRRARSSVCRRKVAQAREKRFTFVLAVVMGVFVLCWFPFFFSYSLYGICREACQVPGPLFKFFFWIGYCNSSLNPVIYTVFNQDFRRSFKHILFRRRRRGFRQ
Test [8] can be described thus: inhibitors of larval lipid processing in zebrafish, primary screen, whole organism, PED6 fluorescence, gall bladder and intestine (AID 686;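 active means a full or partial loss of lipid-probe fluorescence in the fish gall bladder, intestine or both, judged by eye; inactive means no fluorescence loss, or compound toxic to the fish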;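 further: larvae 5 to 7 days old with five fish per well; signal comes from phospholipase A2 cleavage of quenched PED6 carried via bile; overnight exposure to compound and PED6 before scoring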). As to conditions: Zebrafish larvae PED6 lipid processing, fluorescence scoring; screened at 20 µM (by protocol).
Test [9] is described as follows: inhibitors of Chlamydomonas gravitaxis, primary screen, whole organism, Chlamydomonas reinhardtii, WT vs cilia-less mutant, absorbance, 96-well (AID 463189).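 Further: 0% = wild type cc124 cells in DMSO and 100% = ciliumless bld1 mutant cells.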 As to conditions: OD600 absorbance, 2 days, at 10 µM, stronger effect = higher value.
Test [10] is described as follows: inhibitors of Sendai virus-induced IRF3 signaling, primary screen, TLR/RLR signaling modifier project, cell-based, Sendai virus stimulus, luciferase, 10K MLSCN set (AID 602276;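 active means inhibition at or above 50% at 10 µM; inactive means inhibition below 50%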;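 further: firefly luciferase from ISG56 promoter only with Renilla not read in this screen; 0% = Sendai virus plus DMSO and 100% = medium plus DMSO without virus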). As to conditions: HEK293 RL24 IRF3 luciferase reporter, at 10 µM, stronger effect = higher value. (In general: In a reporter assay the amount or activity of a reporter protein is the signal.)
Test [11] is described as follows: inhibitors of poly I:C-induced TLR3 signaling, primary screen, cell-based, poly I:C stimulus, luciferase, 10K MLSCN set (AID 602277;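 active means inhibition of the reporter signal at or above 50%; inactive means inhibition below 50%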). As to conditions: HEK293-TLR3 RL24 IRF3 luciferase reporter, at 10 µM, stronger effect = higher value.
Test [12] deals with Muscarinic acetylcholine receptor M4 (Homo sapiens) (UniProt P08173). The test can be described thus: compounds altering M4/GIRK thallium flux, either direction, primary screen, M4 allosteric agonist project, cell-based, HEK293 M4/GIRK, BTC-AM (AID 625;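 active means fluorescence slope after compound addition differing from the mean of all tested samples at 99.7% confidence, mostly higher but some lower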;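 further: thallium influx through GIRK channels coupled to M4 in HEK293 cells with BTC-AM dye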). The conditions noted are these: at 10 µM, actives lie on both sides.
Muscarinic acetylcholine receptor M4 (Homo sapiens), sequence (P08173 whole entry, looked up): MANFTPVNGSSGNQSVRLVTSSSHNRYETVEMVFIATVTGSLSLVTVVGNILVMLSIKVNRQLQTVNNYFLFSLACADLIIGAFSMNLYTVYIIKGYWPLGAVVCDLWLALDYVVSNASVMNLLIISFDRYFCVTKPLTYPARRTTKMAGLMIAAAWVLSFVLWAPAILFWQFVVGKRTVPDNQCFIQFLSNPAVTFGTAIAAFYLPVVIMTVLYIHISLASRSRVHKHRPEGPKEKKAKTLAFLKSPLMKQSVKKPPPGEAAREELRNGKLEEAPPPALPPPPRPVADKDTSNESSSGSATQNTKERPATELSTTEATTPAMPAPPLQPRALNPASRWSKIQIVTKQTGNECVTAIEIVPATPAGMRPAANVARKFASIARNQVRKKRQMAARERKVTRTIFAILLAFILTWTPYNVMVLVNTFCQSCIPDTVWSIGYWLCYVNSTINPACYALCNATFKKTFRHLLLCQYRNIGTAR
The mark [13] stands for this setting: measured here: cell density z-score.
The mark [14] stands for this setting: measured here: nuclear c-Myc green intensity z-score.
Setting [15] is: measured here: nuclear pErk red intensity z-score, stronger effect = higher value.

Molecules are shown by their SMILES. Where “and” joins values, the source holds several entries; their conditions need not be identical. Equal entries are not always repeated. Calls of active or inactive are those of the source.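 How the source made its calls, unless noted: active means inhibition at or above 50% relative to wild type and mutant plate controls; inactive means inhibition below 50%.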

With `CCCC1O[C@@H]2C[C@H]3[C@@H]4CCC5=CC(=O)C=C[C@]5(C)[C@H]4[C@@H](O)C[C@]3(C)[C@]2(C(=O)CO)O1` (stereo not given in full), the inhibition of aggregation in test [1] is -17.2% (inactive). Further, the nuclei count stood at 58% in test [1] and 138% in test [2]. Moreover, the inhibition (commonly the change of the read-out against control, counted positive when it falls) in test [2] was -133% (inactive); in [4], 13.3% (inactive); in [9] it was 6.85% (inactive) and -4.63% (inactive); in [10], 0.287% (inactive); in test [11] it was 58.3% (active). Moreover, the z-score was 0.229 in test [3] (setting [13]), -0.532 in [3] (setting [14]) and -0.405 in test [3] (setting [15]). In test [5], the fluorescence slope is -0.423 (inactive). The NADPH fluorescence slope in test [6] was 1.2e-05 (inactive). Also, in test [7], the slope is 0.00479 (inactive). Also, in [8], the compound was called inactive.

Consider `COc1cc(NS(=O)(=O)c2ccc(N)cc2)ncn1`, for which the inhibition of aggregation in test [1] was 15.6% (inactive). Moreover, the nuclei count in test [1] is 100%; in test [2] it was 109% and 156%. The inhibition was -87.8% (inactive) and -123% (inactive) in test [2]; 12.4% (inactive) and -1.98% (inactive) in test [4]; 15.5% (inactive) and 12.3% (inactive) in [9]; 6.56% (inactive) in [10]; 32.2% (inactive) in test [11]. Also, the z-score in test [3] (setting [13]) was -0.758 and -0.797; in test [3] (setting [14]) it was -0.381 and 0.601; in test [3] (setting [15]), 1.83 and 0.0867. The fluorescence slope is -0.448 (inactive) and -0.477 (inactive) in test [5]; 0.00587 (inactive) in [12]. Besides, the NADPH fluorescence slope in test [6] was -8.5e-05 (inactive) and -7.6e-05 (inactive). Also, the slope in test [7] is 0.00452 (inactive). The outcome in test [8] was inactive.

On to `O=C(c1ccc(F)cc1)C1CCN(CCn2c(=O)[nH]c3ccccc3c2=O)CC1`, for which the inhibition of aggregation in test [1] was -3.2% (inactive). Also, the figures for the nuclei count in test [1] and in test [2] were 96.4% and 112%, respectively. For the same compound, the inhibition in [2] is -46.9% (inactive); in test [4], 14.6% (inactive); in test [9], 4.84% (inactive) and -9.28% (inactive); in [10], 0.811% (inactive); in test [11], 31.8% (inactive). The z-score in test [3] (setting [13]) was 0.976; in test [3] (setting [14]) it was 0.365; in [3] (setting [15]), 0.163. The fluorescence slope in test [5] was -0.453 (inactive). Also, the NADPH fluorescence slope in test [6] is -6.9e-05 (inactive). Besides, the slope in test [7] is 0.00505 (inactive). Also, in test [8], the compound was classed as inactive.

For the compound `CCN1CCN(C(=O)N[C@@H](C(=O)N[C@@H]2C(=O)N3[C@@H]2SC(C)(C)[C@@H]3C(=O)O)c2ccccc2)C(=O)C1=O`, the inhibition of aggregation in [1] was 2.8% (inactive). For the same compound, the nuclei count was determined as 97.2% in test [1] and 101% in test [2]. The inhibition in test [2] is -1.2% (inactive); in [4], 5.42% (inactive); in [9], -8.35% (inactive); in [10] it was 6.7% (inactive); in test [11], 14.4% (inactive). Besides, the z-score is -0.734 in test [3] (setting [13]), -0.264 in test [3] (setting [14]) and -1.18 in test [3] (setting [15]). The fluorescence slope in test [5] is -0.465 (inactive). In addition, in [6], the NADPH fluorescence slope is -4.7e-05 (inactive). Moreover, the slope in test [7] was 0.0054 (inactive). In addition, the result in test [8] was inactive.

Turning to `CCCc1cc(=O)[nH]c(=S)[nH]1`, the inhibition of aggregation in [1] was 6.2% (inactive). Further, the nuclei count in test [1] is 105%; in test [2], 126%. The inhibition was -113% (inactive) in test [2]; 15.3% (inactive) in test [4]; -10.4% (inactive) in test [9]; 10.3% (inactive) in test [10]; 30.1% (inactive) in test [11]. In addition, the z-score in [3] (setting [13]) was 0.461; in test [3] (setting [14]), -0.47; in [3] (setting [15]) it was -0.798. In [5], the fluorescence slope is -0.468 (inactive). Also, the NADPH fluorescence slope in test [6] was -6.3e-05 (inactive). The slope in test [7] was 0.00437 (inactive). Also, in test [8], the result was inactive.

On to `C1COC(NC(C2CC2)C2CC2)=N1`, for which the inhibition of aggregation in test [1] was 19% (inactive). Moreover, the results for the nuclei count in [1] and in test [2] were 109% and 116%, respectively. Besides, the inhibition is -91.3% (inactive) in test [2]; 25.7% (inactive) in test [4]; 2.12% (inactive) and 18.6% (inactive) in test [9]; -6% (inactive) in test [10]; 20.5% (inactive) in test [11]. Further, the z-score was -0.996 in [3] (setting [13]), 0.285 in test [3] (setting [14]) and -0.338 in [3] (setting [15]). Besides, the fluorescence slope in test [5] is -0.468 (inactive). For the same compound, the NADPH fluorescence slope in test [6] was -4.8e-05 (inactive). For the same compound, the slope in test [7] is 0.00489 (inactive).

As for `CC(C)(C)NC[C@H](O)COc1nsnc1N1CCOCC1`, in test [1], the inhibition of aggregation is -13.8% (inactive). In addition, the nuclei count in test [1] came to 102%; in test [2], 119%. Also, the inhibition in test [2] is -120% (inactive); in test [4], -10.4% (inactive); in test [9], -10.5% (inactive); in test [10], 6.87% (inactive); in test [11], 46.4% (inactive). Besides, the z-score is -0.0639 in test [3] (setting [13]), -0.39 in test [3] (setting [14]) and 1.55 in [3] (setting [15]). For the same compound, the fluorescence slope in test [5] was -0.502 (inactive). The NADPH fluorescence slope in [6] was -5e-06 (inactive). Besides, the slope in test [7] is 0.00458 (inactive). Also, the result in test [8] was inactive.

For `CNC(=O)Oc1ccc2c(c1)[C@]1(C)CCN(C)[C@@H]1N2C`, the inhibition of aggregation in test [1] is 21.6% (inactive). The nuclei count in test [1] came out at 88.6%; in test [2], 104%. Moreover, the inhibition is -22.9% (inactive) in [2]; -6.41% (inactive) in [4]; -0.375% (inactive) and -9.03% (inactive) in test [9]; 15.2% (inactive) in test [10]; 36.1% (inactive) in test [11]. Besides, the z-score is -2.43 in [3] (setting [13]), -0.577 in [3] (setting [14]) and -0.583 in test [3] (setting [15]). For the same compound, in [5], the fluorescence slope is -0.435 (inactive). Moreover, in [6], the NADPH fluorescence slope is 1.7e-05 (inactive). The slope in test [7] was 0.00657 (inactive). The result in test [8] was inactive.

As to `CN1Cc2c(N)cccc2C(c2ccccc2)C1` (stereo not given), the inhibition of aggregation in test [1] is 5.1% (inactive). Further, the nuclei count in test [1] was determined as 95.3%; in test [2], 131%. The inhibition in [2] is -73% (inactive); in test [4] it was 3.45% (inactive); in test [9] it was 70.5% (active) and 60.3% (active); in test [10] it was 9.51% (inactive); in [11] it was 22.5% (inactive). In addition, the values for the z-score in test [3] (setting [13]), in [3] (setting [14]) and in test [3] (setting [15]) were -0.942, 0.0925 and 1.7, respectively. Moreover, in test [5], the fluorescence slope was -0.505 (inactive). The NADPH fluorescence slope in test [6] was -5.7e-05 (inactive). In addition, the slope in [7] is 0.00524 (inactive). Moreover, in test [8], the call was inactive.
